# In article PMC7862700, “An all-to-all approach to the identification of sequence-specific readers for epigenetic DNA modifications on cytosine”:
# How the values were obtained:
# Assay in all cases: DAPPL (digital affinity profiling via proximity ligation, sequencing); 10 mM Tris-HCl pH 7.5, 50 mM NaCl, 1 mM DTT, 4% glycerol, room temperature, 30 min; GST-TFs on glutathione beads, 16-mer random dsDNA library, 0.1% formaldehyde crosslink after washing; high values mean tight binding
# FEV = biological target: T1, FEV (Homo sapiens, UniProt Q99581 1-238); settings: protein: recombinant; tags: N-terminal GST; dsDNA, one strand shown
# T1 sequence: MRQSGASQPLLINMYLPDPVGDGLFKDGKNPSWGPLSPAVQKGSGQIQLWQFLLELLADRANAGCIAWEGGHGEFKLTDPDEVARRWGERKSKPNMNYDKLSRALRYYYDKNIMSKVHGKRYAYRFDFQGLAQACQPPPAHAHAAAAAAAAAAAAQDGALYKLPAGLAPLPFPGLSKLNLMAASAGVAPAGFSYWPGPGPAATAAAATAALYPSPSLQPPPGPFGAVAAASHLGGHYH
# How it was run: (§1)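 Human transcription factors fused to GST were expressed in yeast, captured on glutathione beads, given DNA barcodes and pooled with a GST-only negative control. Pools were incubated with 200 nmole of a 16-mer random double-stranded DNA library in Tris/NaCl/DTT/glycerol buffer at room temperature for 30 min. They were then washed, crosslinked with 0.1% formaldehyde, proximity-ligated (BsaI/T4 ligase, 1 h, 37 °C), PCR-amplified and sequenced on an Illumina NextSeq500. Binding signal is each 6-mer's read frequency for a factor divided by its frequency for the GST control.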
# ETV5 = ETV5 (Homo sapiens, UniProt P41161 1-510); settings: protein: recombinant; tags: N-terminal GST; dsDNA, one strand shown
# Chain of ETV5 (P41161 whole entry): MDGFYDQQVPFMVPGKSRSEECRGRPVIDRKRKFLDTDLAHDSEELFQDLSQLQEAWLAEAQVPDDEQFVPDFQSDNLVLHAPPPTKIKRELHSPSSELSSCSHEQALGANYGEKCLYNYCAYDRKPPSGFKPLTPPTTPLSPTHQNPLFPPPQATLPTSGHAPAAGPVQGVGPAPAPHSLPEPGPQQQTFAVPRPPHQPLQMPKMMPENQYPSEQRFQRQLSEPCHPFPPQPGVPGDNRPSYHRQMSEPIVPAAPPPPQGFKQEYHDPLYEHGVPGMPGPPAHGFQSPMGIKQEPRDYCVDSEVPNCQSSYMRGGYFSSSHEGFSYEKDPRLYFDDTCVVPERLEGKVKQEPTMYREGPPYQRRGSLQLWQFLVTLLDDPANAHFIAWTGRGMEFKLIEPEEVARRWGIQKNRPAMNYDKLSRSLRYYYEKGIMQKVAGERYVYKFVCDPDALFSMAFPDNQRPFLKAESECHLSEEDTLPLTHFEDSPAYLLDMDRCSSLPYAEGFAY
# How it was run: as §1
# HSF1 = HSF1 (Homo sapiens, UniProt Q00613 1-529); settings: protein: recombinant; tags: N-terminal GST; chain copies: 3; dsDNA, one strand shown
# Chain of HSF1 (Q00613 whole entry): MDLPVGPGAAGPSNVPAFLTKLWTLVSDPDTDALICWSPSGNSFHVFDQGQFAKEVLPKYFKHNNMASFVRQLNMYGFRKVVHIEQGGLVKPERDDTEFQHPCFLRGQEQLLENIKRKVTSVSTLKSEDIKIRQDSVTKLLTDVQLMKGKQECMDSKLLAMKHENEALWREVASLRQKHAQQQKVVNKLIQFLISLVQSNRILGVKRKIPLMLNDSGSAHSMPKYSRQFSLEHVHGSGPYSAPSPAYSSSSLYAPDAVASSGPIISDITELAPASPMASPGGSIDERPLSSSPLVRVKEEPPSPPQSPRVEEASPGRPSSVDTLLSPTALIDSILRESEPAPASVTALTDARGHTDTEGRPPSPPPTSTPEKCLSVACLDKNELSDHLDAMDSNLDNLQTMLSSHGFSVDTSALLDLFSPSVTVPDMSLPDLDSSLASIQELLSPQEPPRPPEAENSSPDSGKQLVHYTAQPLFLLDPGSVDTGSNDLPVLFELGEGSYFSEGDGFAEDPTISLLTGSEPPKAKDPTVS
# How it was run: as §1
# SPIC = biological target: T2, SPIC (Homo sapiens, UniProt Q8N5J4 1-248); settings: protein: recombinant; tags: N-terminal GST; dsDNA, one strand shown
# T2 sequence: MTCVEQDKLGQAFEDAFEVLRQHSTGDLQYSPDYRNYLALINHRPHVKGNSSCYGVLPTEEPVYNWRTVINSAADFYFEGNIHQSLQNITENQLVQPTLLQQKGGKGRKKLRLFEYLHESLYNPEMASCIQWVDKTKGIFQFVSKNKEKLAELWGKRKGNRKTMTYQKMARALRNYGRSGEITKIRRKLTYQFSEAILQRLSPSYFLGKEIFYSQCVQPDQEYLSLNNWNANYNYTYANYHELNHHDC
# How it was run: as §1
# ELF4 = ELF4 (Homo sapiens, UniProt Q99607 1-663); settings: protein: recombinant; tags: N-terminal GST; dsDNA, one strand shown
# Chain of ELF4 (Q99607 whole entry): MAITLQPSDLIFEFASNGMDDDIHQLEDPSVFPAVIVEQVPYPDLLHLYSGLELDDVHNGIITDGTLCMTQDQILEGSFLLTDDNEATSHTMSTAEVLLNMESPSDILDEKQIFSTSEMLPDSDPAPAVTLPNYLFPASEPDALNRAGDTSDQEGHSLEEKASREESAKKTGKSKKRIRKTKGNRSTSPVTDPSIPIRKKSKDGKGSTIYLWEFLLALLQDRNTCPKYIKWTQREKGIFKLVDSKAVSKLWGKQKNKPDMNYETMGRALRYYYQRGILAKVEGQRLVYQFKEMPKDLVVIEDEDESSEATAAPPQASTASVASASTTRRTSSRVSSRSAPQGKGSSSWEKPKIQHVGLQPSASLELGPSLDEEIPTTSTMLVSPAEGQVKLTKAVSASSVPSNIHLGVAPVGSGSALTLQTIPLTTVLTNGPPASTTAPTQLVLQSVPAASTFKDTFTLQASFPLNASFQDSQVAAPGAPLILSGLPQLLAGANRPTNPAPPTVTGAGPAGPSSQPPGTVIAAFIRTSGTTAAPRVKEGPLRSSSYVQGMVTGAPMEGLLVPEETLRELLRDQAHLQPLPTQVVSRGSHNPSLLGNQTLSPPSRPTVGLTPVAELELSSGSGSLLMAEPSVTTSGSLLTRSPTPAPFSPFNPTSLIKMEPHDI
# How it was run: as §1
# ELK4 = biological target: T3, ELK4 (Homo sapiens, UniProt P28324-2 1-405); settings: protein: recombinant; tags: N-terminal GST; dsDNA, one strand shown
# T3 sequence: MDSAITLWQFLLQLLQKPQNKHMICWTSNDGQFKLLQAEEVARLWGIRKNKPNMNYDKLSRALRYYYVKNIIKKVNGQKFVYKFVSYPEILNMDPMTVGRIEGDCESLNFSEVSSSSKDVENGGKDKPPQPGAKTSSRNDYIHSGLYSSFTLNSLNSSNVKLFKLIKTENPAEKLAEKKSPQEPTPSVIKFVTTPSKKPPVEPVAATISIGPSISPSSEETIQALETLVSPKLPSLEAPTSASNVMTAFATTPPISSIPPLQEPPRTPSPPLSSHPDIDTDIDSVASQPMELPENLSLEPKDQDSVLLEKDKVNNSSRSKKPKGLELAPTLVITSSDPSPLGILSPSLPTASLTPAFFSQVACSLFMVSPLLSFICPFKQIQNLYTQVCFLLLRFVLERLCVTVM
# How it was run: as §1
# ETV2 = biological target: T4, ETV2 (Homo sapiens, UniProt O00321 1-342); settings: protein: recombinant; tags: N-terminal GST; dsDNA, one strand shown
# T4 sequence: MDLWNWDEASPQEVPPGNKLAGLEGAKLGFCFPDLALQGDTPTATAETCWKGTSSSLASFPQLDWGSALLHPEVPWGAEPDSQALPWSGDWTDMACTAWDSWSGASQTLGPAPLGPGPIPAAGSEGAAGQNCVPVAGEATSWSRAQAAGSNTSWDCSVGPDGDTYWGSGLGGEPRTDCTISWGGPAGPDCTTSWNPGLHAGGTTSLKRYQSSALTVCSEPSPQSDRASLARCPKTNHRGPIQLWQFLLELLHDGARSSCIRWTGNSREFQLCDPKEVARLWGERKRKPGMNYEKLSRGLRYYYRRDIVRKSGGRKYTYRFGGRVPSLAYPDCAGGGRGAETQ
# How it was run: as §1
# ELF3 = biological target: T5, ELF3 (Homo sapiens, UniProt P78545 1-371); settings: protein: recombinant; tags: N-terminal GST; dsDNA, one strand shown
# T5 sequence: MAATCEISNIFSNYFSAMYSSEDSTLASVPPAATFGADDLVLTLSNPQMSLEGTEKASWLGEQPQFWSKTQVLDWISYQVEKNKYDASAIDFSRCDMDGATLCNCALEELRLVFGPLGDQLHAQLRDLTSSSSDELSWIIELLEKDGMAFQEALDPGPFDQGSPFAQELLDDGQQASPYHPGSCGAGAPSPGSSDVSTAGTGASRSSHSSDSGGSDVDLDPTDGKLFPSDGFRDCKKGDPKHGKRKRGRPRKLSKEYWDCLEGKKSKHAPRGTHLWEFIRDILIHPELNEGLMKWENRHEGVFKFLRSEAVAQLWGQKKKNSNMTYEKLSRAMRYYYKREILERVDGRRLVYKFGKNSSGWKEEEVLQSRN
# How it was run: as §1
# CRX = CRX (Homo sapiens, UniProt O43186 1-299); settings: protein: recombinant; tags: N-terminal GST; dsDNA, one strand shown
# Chain of CRX (O43186 whole entry): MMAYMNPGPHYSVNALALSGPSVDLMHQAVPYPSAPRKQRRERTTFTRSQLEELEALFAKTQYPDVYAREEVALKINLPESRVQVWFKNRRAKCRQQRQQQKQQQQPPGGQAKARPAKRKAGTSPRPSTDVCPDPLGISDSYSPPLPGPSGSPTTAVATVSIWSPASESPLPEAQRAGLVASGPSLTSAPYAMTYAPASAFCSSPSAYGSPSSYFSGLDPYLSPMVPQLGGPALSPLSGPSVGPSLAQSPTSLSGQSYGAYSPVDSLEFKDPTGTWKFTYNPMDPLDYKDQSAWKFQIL
# How it was run: as §1
# ETV1 = ETV1 (Homo sapiens, UniProt P50549 1-477); settings: protein: recombinant; tags: N-terminal GST; dsDNA, one strand shown
# Chain of ETV1 (P50549 whole entry): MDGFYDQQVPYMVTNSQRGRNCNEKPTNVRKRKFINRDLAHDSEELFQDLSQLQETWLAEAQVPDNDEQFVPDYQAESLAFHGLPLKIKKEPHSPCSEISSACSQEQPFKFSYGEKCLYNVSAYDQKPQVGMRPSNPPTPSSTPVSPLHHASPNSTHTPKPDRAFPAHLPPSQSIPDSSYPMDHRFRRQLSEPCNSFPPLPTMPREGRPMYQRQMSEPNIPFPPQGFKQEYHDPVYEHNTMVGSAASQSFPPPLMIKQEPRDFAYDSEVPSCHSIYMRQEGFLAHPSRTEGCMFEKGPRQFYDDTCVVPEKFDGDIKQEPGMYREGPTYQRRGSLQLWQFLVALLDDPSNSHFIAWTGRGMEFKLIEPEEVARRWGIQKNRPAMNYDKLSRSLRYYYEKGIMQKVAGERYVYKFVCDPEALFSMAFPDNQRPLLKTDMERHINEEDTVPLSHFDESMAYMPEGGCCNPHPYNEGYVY
# How it was run: as §1
# ERF = biological target: T6, ERF (Homo sapiens, UniProt P50548 1-548); settings: protein: recombinant; tags: N-terminal GST; dsDNA, one strand shown
# T6 sequence: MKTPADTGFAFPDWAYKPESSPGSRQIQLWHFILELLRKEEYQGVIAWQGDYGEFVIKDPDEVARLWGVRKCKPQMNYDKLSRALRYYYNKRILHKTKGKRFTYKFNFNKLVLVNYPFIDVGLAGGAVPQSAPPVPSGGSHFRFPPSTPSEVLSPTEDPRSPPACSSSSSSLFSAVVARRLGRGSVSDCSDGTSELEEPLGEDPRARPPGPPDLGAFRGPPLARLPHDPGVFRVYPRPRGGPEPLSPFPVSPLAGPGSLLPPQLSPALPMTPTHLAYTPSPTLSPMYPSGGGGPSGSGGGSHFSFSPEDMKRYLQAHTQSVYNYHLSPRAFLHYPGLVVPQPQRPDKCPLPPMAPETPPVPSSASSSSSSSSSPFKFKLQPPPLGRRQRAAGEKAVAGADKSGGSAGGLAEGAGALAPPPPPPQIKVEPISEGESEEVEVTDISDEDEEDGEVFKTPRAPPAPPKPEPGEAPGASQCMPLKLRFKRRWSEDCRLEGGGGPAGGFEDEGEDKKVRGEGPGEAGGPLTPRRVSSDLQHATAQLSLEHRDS
# How it was run: as §1
# ETV3L = biological target: T7, ETV3L (Homo sapiens, UniProt Q6ZN32 1-361); settings: protein: recombinant; tags: N-terminal GST; dsDNA, one strand shown
# T7 sequence: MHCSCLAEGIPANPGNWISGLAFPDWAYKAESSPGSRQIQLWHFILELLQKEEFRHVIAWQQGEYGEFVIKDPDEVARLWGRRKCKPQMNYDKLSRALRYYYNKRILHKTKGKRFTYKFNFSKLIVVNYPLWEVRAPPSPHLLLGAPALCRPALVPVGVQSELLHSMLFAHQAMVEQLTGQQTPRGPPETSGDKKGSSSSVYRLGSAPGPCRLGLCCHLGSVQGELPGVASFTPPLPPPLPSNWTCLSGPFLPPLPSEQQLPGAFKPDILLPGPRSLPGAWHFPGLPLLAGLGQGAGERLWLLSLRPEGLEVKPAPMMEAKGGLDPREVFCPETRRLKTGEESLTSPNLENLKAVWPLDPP
# How it was run: as §1
# ETS2 = biological target: T8, ETS2 (Homo sapiens, UniProt P15036 1-469); settings: protein: recombinant; tags: N-terminal GST; dsDNA, one strand shown
# T8 sequence: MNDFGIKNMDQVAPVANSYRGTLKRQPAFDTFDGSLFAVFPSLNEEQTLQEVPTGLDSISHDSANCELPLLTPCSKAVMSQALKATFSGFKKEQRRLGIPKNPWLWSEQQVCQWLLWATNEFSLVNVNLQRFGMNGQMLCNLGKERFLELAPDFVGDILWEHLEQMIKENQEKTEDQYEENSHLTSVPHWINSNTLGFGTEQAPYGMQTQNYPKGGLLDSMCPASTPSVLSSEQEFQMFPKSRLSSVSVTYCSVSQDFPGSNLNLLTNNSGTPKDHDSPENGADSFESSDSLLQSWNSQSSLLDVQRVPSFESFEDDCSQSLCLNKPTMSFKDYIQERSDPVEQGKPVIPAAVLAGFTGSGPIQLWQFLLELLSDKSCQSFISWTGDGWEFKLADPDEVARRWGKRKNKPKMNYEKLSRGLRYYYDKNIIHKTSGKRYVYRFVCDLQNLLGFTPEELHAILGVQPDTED
# How it was run: as §1
# SPDEF = biological target: T9, SPDEF (Homo sapiens, UniProt O95238 1-335); settings: protein: recombinant; tags: N-terminal GST; dsDNA, one strand shown
# T9 sequence: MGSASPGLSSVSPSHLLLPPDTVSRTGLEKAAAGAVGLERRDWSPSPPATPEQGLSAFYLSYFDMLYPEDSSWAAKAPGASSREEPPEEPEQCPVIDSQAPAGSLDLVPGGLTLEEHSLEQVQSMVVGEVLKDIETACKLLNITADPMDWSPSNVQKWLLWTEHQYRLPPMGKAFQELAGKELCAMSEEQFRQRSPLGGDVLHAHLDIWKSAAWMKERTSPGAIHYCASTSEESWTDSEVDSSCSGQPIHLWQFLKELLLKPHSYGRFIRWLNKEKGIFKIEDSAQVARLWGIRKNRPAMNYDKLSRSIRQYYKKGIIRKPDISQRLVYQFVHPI
# How it was run: as §1
# ETV7 = biological target: T10, ETV7 (Homo sapiens, UniProt Q9Y603 1-341); settings: protein: recombinant; tags: N-terminal GST; dsDNA, one strand shown
# T10 sequence: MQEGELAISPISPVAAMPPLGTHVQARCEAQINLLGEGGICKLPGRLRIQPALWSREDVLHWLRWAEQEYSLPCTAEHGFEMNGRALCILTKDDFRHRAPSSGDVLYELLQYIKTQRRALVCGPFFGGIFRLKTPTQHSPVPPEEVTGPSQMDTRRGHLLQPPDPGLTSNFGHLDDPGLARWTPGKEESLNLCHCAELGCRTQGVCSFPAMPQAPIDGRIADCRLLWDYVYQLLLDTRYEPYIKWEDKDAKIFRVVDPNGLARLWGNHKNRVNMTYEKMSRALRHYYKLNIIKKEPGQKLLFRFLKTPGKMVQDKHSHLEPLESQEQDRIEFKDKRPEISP
# How it was run: as §1
# ELF5 = biological target: T11, ELF5 (Homo sapiens, UniProt Q9UKW6-2 1-255); settings: protein: recombinant; tags: N-terminal GST; dsDNA, one strand shown
# T11 sequence: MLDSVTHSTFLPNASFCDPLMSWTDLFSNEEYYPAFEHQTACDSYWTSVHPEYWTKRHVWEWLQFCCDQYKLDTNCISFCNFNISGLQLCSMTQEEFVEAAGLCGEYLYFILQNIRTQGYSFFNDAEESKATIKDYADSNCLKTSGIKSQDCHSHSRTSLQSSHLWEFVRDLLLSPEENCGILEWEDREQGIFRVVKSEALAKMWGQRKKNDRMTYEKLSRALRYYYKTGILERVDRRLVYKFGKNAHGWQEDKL
# How it was run: as §1
# ETV3 = biological target: T12, ETV3 (Homo sapiens, UniProt P41162-2 1-143); settings: protein: recombinant; tags: N-terminal GST; dsDNA, one strand shown
# T12 sequence: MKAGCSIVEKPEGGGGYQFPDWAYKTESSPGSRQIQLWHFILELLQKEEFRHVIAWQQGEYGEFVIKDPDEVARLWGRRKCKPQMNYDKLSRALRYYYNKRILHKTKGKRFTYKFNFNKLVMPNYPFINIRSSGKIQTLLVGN
# How it was run: as §1
# ETV6 = ETV6 (Homo sapiens, UniProt P41212 1-452); settings: protein: recombinant; tags: N-terminal GST; dsDNA, one strand shown
# Chain of ETV6 (P41212 whole entry): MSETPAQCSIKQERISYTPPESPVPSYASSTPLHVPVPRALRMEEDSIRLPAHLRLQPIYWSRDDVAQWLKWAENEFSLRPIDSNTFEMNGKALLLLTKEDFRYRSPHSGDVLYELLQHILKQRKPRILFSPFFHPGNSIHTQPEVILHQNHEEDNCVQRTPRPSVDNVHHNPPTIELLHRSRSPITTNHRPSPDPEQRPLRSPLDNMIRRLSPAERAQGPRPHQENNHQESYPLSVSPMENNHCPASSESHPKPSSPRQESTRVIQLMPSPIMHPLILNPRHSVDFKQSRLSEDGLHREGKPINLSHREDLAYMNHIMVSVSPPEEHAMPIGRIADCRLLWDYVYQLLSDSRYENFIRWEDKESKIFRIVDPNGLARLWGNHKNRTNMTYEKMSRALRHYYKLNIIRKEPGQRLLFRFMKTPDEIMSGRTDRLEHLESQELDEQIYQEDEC
# How it was run: as §1
sequence,measurement,setting,value
TCTCGA,binding signal,FEV,"1.23 fold enrichment (6-mer frequency, TF over GST control)"
same,binding signal,ETV5,"1.4 fold enrichment (6-mer frequency, TF over GST control)"
same,binding signal,HSF1,"5.05 fold enrichment (6-mer frequency, TF over GST control)"
same,binding signal,SPIC,"1.35 fold enrichment (6-mer frequency, TF over GST control)"
same,binding signal,ELF4,"1.51 fold enrichment (6-mer frequency, TF over GST control)"
same,binding signal,ELK4,"1.46 fold enrichment (6-mer frequency, TF over GST control)"
same,binding signal,ETV2,"1.27 fold enrichment (6-mer frequency, TF over GST control)"
same,binding signal,ELF3,"1.35 fold enrichment (6-mer frequency, TF over GST control)"
same,binding signal,CRX,"2.28 fold enrichment (6-mer frequency, TF over GST control)"
same,binding signal,ETV1,"1.47 fold enrichment (6-mer frequency, TF over GST control)"
same,binding signal,ERF,"1.35 fold enrichment (6-mer frequency, TF over GST control)"
same,binding signal,ETV3L,"1.35 fold enrichment (6-mer frequency, TF over GST control)"
same,binding signal,ETS2,"1.44 fold enrichment (6-mer frequency, TF over GST control)"
same,binding signal,SPDEF,"1.2 fold enrichment (6-mer frequency, TF over GST control)"
same,binding signal,ETV7,"1.47 fold enrichment (6-mer frequency, TF over GST control)"
same,binding signal,ELF5,"1.27 fold enrichment (6-mer frequency, TF over GST control)"
same,binding signal,ETV3,"1.4 fold enrichment (6-mer frequency, TF over GST control)"
same,binding signal,ETV6,"1.47 fold enrichment (6-mer frequency, TF over GST control)"
